Test results reported in PubChem BioAssay (NCI).
About 83,000 compounds went through this panel and 20% of them were active in at least one assay; those are over-represented in the sample as a whole.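 Percent growth is the endpoint: 0 to 100 indicates growth inhibition (40 means 60% inhibition), 0 means no net growth, and negative values indicate cell death.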 Calls of active or inactive are those of the source. The calls were made as follows: active = growth percent below 10; inactive = the rest.

Tested on: SNB-75 CNS
Assay: NCI-60 one-dose screen, 48 h (100 = growth as untreated, 0 = no growth, -100 = all killed)
Conditions: 10 µM unless noted

Structure (SMILES) | growth
Cc1cc2nc3c4cc(C#N)ccc4n(CCN(C)C)c3nc2cc1C | -8.73% (active)
N#Cc1c(-c2cccs2)cc(-c2cnccn2)nc1SCC(=O)N/N=C/c1ccncc1 | 99.3% (inactive)
CCOC(=O)c1cccc(NC2=C(Cl)C(=O)C(C)=C(C)C2=O)c1 | 104% (inactive)
c1ccc(-c2cn3c(-c4c[nH]c5ccccc45)csc3n2)cc1 | 80.9% (inactive)
Cc1cc(Br)ccc1-n1cc(C#N)c(N)c1C(=O)c1ccc(Br)cc1 | 95.6% (inactive)
Cn1cc(-c2cc3ncnc(Nc4ccc(NC(=O)Nc5cc(C(C)(C)C)on5)cc4)c3s2)cn1 | 6.15% (active)
Nc1cc(C(=O)N/N=C\c2ccc(OC(F)F)c(OC3CCCC3)c2)nn1CC(O)c1ccccc1 (stereo not given) | 84.1% (inactive)
COc1ccc(C2CC(c3cccc(OCCCCOc4cccc(C5=NOC(c6ccc(OC)cc6)C5)c4)c3)=NO2)cc1 (stereo not given) | 101% (inactive)
O=C(COc1ccc(/C=C2\C(=O)Nc3ccc(Cl)cc32)cc1)Nc1ccc(Cl)cc1 | 78.9% (inactive)
Cn1cc(-c2nnc(N)nc2-c2c[nH]c3ccc(F)cc23)c2cc(Br)ccc21 | 0.251% (active)
C[C@H](Nc1ncnc2ccc(-c3cnc(Cl)c(NS(C)(=O)=O)c3)cc12)c1ccccc1 | -3.07% (active)
O=C(CSc1nc2ccccc2c(=O)n1CCc1ccccc1)Nc1ccc(S(=O)(=O)Nc2ccc(Cl)nn2)cc1 | 78.7% (inactive)
NS(=O)(=O)c1ccc(Nc2nc(N/N=C/C=C/c3ccccc3)nc(Nc3ccccc3)n2)cc1 | 43% (inactive)
O=C1[C@H]2Cc3c([nH]c4ccccc34)[C@H](c3ccc(Br)cc3)N2C(=O)CN1C1CCN(CC2CCCCC2)CC1 | 52.6% (inactive)
CCc1cc2c(cc1Cl)nc1c(=O)[nH]c(=O)nc-1n2CCOCC(C)(C)C | 97% (inactive)
COc1ccc(-c2nc(C#N)c(N3CCC(S(=O)(=O)N4CCOCC4)CC3)o2)cc1 | 103% (inactive)

Structure (SMILES) | growth
COC(=O)c1ccc(NC2=C(Cl)C(=O)c3nc(C)ccc3C2=O)cc1 | 106% (inactive)
Cc1ccccc1N1CCN(C2=C(Cl)C(=O)c3ncccc3C2=O)CC1 | 82.6% (inactive)
CC[C@]12C=CCN3CC[C@@]4(c5ccc(OC)cc5N(C)[C@H]4[C@@](O)(C(=O)OC)[C@@H]1OC(=O)CCN1CCc4ccccc4C1)[C@@H]32 | 66.9% (inactive)
Cc1nc(N)sc1-c1csc(Nc2ccc(C(F)(F)F)cc2)n1 | 56.5% (inactive)
Cn1cc(-c2nnc(N)nc2-c2c[nH]c3ccc(Br)cc23)c2cc(Br)ccc21 | 82.3% (inactive)
C#C[C@]1(O)CC[C@H]2[C@@H]3CC=C4c5sc(N(C)c6ccccc6)nc5CC[C@]4(C)[C@H]3CC[C@@]21C | 99.8% (inactive)
NS(=O)(=O)c1ccc(Nc2nc(Nc3ccccc3)nc(N3N=C(c4ccc(Cl)cc4)CC3c3ccc(Cl)cc3)n2)cc1 (stereo not given) | 68% (inactive)
O=C(CCCCCCN1CC(=O)N2[C@@H](c3ccc(Cl)s3)c3[nH]c4ccccc4c3C[C@H]2C1=O)NO | 22.5% (inactive)
CCCCc1nc2c(N)nc3ccccc3c2n1Cc1cccc(CN)c1 | 15.1% (inactive)
N#C/C(=C\c1ccc(-c2ccc(Cl)c(Cl)c2)o1)C(=O)Nc1ncc(Cc2ccc(Cl)cc2)s1 | 7.13% (active)
O=C(Nc1ccc(Cl)c(C(F)(F)F)c1)Nc1ccc2oc(=O)ccc2c1 | 58.6% (inactive)
COc1ccc2[nH]cc(/C=N/Nc3ccnc4cc(Cl)ccc34)c2c1 | -94.1% (active)
O=C1Nc2ccccc2/C1=C/c1ccc(OCC(=O)c2ccccc2)cc1 | 73.8% (inactive)
NS(=O)(=O)c1nnc(/N=C/c2c(O)[nH]c3ccccc23)s1 | 81.2% (inactive)
COc1cc(/C=C2/C(=O)Nc3ccc(Cl)cc32)ccc1OCc1ccc(Cl)cc1 | 77.7% (inactive)

Tested on: SNB-19 CNS
Assay: as above
Conditions: 10 µM unless noted

Structure (SMILES) | growth
CC1=C(C)C(=O)C(Nc2ccc(C)cc2)=C(Br)C1=O | 101% (inactive)
Cc1ccc(N2CCN(C3=C(Cl)C(=O)c4ncccc4C3=O)CC2)cc1 | 70.3% (inactive)
COc1ccc2[nH]cc(-c3nc(N)nnc3-c3cn(C)c4ccc(Br)cc34)c2c1 | 30.5% (inactive)
O=C(/C=C/c1ccccc1Cl)Nc1ncc(Cc2cc(Cl)ccc2Cl)s1 | 21% (inactive)
CN(C)S(=O)(=O)c1ccc(-c2nc(C(Cl)Cl)nc3cc(-c4ccc(F)cc4)nn23)cc1 | 23.5% (inactive)
Fc1ccc(-c2cn3c(-c4c[nH]c5ccc(Br)cc45)csc3n2)cc1 | 52.6% (inactive)
C#Cc1nc(/C=C/CCCCCCC(=O)NO)cs1 | 86.1% (inactive)
CC(C)=CCC[C@](C)(O)[C@H]1CC[C@]2(C)[C@@H]1CC[C@@H]1[C@@]3(C)CC[C@H](N)C(C)(C)[C@@H]3CC[C@]12C | 81.2% (inactive)
Cc1cc2nc3c4cc(C#N)ccc4n(CCN(C)C)c3nc2cc1C | 5.67% (active)
N#Cc1c(-c2cccs2)cc(-c2cnccn2)nc1SCC(=O)N/N=C/c1ccncc1 | 101% (inactive)
c1ccc(-c2cn3c(-c4c[nH]c5ccccc45)csc3n2)cc1 | 59.7% (inactive)
Cc1cc(Br)ccc1-n1cc(C#N)c(N)c1C(=O)c1ccc(Br)cc1 | 96.3% (inactive)
Cn1cc(-c2cc3ncnc(Nc4ccc(NC(=O)Nc5cc(C(C)(C)C)on5)cc4)c3s2)cn1 | 56.4% (inactive)
Nc1cc(C(=O)N/N=C\c2ccc(OC(F)F)c(OC3CCCC3)c2)nn1CC(O)c1ccccc1 (stereo not given) | 96.4% (inactive)
COc1ccc(C2CC(c3cccc(OCCCCOc4cccc(C5=NOC(c6ccc(OC)cc6)C5)c4)c3)=NO2)cc1 (stereo not given) | 92% (inactive)
Cn1cc(-c2nnc(N)nc2-c2c[nH]c3ccc(F)cc23)c2cc(Br)ccc21 | 25.6% (inactive)
C[C@H](Nc1ncnc2ccc(-c3cnc(Cl)c(NS(C)(=O)=O)c3)cc12)c1ccccc1 | -44.3% (active)

Structure (SMILES) | growth
O=C(CSc1nc2ccccc2c(=O)n1CCc1ccccc1)Nc1ccc(S(=O)(=O)Nc2ccc(Cl)nn2)cc1 | 92.2% (inactive)
NS(=O)(=O)c1ccc(Nc2nc(N/N=C/C=C/c3ccccc3)nc(Nc3ccccc3)n2)cc1 | 48.4% (inactive)
O=C1[C@H]2Cc3c([nH]c4ccccc34)[C@H](c3ccc(Br)cc3)N2C(=O)CN1C1CCN(CC2CCCCC2)CC1 | 83.3% (inactive)
CCc1cc2c(cc1Cl)nc1c(=O)[nH]c(=O)nc-1n2CCOCC(C)(C)C | 91% (inactive)
COc1ccc(-c2nc(C#N)c(N3CCC(S(=O)(=O)N4CCOCC4)CC3)o2)cc1 | 96.9% (inactive)
COC(=O)c1ccc(NC2=C(Cl)C(=O)c3nc(C)ccc3C2=O)cc1 | 61.9% (inactive)
Cc1ccccc1N1CCN(C2=C(Cl)C(=O)c3ncccc3C2=O)CC1 | 74.9% (inactive)
CC[C@]12C=CCN3CC[C@@]4(c5ccc(OC)cc5N(C)[C@H]4[C@@](O)(C(=O)OC)[C@@H]1OC(=O)CCN1CCc4ccccc4C1)[C@@H]32 | 91.9% (inactive)
Cn1cc(-c2nnc(N)nc2-c2c[nH]c3ccc(Br)cc23)c2cc(Br)ccc21 | 98.7% (inactive)
C#C[C@]1(O)CC[C@H]2[C@@H]3CC=C4c5sc(N(C)c6ccccc6)nc5CC[C@]4(C)[C@H]3CC[C@@]21C | 91.3% (inactive)
NS(=O)(=O)c1ccc(Nc2nc(Nc3ccccc3)nc(N3N=C(c4ccc(Cl)cc4)CC3c3ccc(Cl)cc3)n2)cc1 (stereo not given) | 61.1% (inactive)
O=C(CCCCCCN1CC(=O)N2[C@@H](c3ccc(Cl)s3)c3[nH]c4ccccc4c3C[C@H]2C1=O)NO | 52.2% (inactive)
CCCCc1nc2c(N)nc3ccccc3c2n1Cc1cccc(CN)c1 | 63.2% (inactive)
N#C/C(=C\c1ccc(-c2ccc(Cl)c(Cl)c2)o1)C(=O)Nc1ncc(Cc2ccc(Cl)cc2)s1 | 37.8% (inactive)
O=C(Nc1ccc(Cl)c(C(F)(F)F)c1)Nc1ccc2oc(=O)ccc2c1 | 28.5% (inactive)
O=C1Nc2ccccc2/C1=C/c1ccc(OCC(=O)c2ccccc2)cc1 | 94.6% (inactive)
COc1cc(/C=C2/C(=O)Nc3ccc(Cl)cc32)ccc1OCc1ccc(Cl)cc1 | 91.3% (inactive)
